# Reference: publication PMC5700166
# Residue numbers refer to the chain shown, from its start.
# Tests used:
# Experiment in all cases: protein-binding microarray (PBM); PBM: ~300 nM protein, 6 mM HEPES pH 7.8, 80 mM KCl, 0.5 mM EDTA, 0.5 mM EGTA, 6% glycerol, 35 ng/ul poly-dIdC, 1% milk, 1 h, room temperature; Ap Aiptasia and Nv Nematostella (sea anemones) / Co Capsaspora / Aq Amphimedon (sponge) / Dm Drosophila / Hu human; RHD is the Rel homology domain; high values mean tight binding
# Conditions in all cases: dsDNA, one strand shown
# GST-Ap-NF-kB RHD = target: T1, GST-Ap-NF-kB RHD (Exaiptasia pallida (Aiptasia), UniProt A0A913YAJ5 2-422)
# T1 sequence: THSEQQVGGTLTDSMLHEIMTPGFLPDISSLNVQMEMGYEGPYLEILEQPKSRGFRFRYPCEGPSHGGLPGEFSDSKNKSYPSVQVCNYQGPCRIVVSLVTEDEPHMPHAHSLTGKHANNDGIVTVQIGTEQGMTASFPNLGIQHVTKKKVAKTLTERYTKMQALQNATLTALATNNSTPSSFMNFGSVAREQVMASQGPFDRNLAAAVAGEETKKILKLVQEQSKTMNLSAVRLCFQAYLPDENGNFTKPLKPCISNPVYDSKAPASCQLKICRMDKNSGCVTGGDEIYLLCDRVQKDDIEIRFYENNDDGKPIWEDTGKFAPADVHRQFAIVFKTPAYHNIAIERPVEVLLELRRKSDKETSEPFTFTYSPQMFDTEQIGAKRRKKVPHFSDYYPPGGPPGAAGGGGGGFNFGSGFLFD
# [1] = target: T2, GST-Nv-NF-kB (Cys allele) (Nematostella vectensis, UniProt E5G601 2-411)
# T2 sequence: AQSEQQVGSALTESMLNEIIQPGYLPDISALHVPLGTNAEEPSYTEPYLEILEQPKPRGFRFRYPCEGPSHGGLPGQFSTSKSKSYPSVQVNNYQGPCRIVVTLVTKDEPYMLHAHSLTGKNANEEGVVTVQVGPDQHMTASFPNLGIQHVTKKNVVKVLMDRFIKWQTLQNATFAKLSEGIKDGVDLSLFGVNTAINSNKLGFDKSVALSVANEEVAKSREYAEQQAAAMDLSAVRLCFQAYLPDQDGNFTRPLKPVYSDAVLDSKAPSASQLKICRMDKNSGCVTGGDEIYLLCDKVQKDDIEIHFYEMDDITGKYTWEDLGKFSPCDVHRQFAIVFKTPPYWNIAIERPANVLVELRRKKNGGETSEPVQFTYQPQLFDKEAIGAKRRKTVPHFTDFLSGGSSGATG
# [2] = target: T3, GST-Nv-NF-kB (Ser allele) (Nematostella vectensis, UniProt A7UNT2 2-411)
# T3 sequence: T2 sequence with Q21R, C66S, S207N, E215Q, V217A, E225K, A268E, D399E
# GST-Co-NF-kB = target: T4, GST-Co-NF-kB (Capsaspora owczarzaki, UniProt F1ARL5 200-546)
# T4 sequence: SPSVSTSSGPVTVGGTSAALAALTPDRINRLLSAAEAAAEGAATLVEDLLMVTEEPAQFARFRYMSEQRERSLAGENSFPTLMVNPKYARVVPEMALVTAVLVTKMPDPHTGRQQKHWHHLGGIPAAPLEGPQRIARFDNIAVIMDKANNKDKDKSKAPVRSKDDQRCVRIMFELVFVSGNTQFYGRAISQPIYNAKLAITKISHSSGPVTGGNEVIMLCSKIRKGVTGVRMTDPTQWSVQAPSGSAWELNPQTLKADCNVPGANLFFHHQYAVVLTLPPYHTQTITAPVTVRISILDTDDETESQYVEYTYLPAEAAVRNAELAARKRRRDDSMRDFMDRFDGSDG
# GST-Dm-Relish = target: T5, GST-Dm-Relish (Drosophila melanogaster, UniProt Q94527 99-473)
# T5 sequence: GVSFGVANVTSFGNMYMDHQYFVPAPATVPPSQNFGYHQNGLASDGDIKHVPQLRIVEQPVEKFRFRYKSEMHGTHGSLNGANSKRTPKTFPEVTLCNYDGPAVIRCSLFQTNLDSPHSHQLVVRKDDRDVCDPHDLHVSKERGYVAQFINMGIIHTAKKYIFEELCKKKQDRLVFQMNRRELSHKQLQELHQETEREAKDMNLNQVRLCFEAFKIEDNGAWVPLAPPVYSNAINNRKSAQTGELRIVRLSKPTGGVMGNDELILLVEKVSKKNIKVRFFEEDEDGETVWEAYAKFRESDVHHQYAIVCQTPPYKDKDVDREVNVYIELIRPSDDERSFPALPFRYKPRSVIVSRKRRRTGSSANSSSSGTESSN
# GST-Aq-NF-kB = target: T6, GST-Aq-NF-kB (Amphimedon queenslandica, UniProt A9Y5G7 2-389)
# T6 sequence: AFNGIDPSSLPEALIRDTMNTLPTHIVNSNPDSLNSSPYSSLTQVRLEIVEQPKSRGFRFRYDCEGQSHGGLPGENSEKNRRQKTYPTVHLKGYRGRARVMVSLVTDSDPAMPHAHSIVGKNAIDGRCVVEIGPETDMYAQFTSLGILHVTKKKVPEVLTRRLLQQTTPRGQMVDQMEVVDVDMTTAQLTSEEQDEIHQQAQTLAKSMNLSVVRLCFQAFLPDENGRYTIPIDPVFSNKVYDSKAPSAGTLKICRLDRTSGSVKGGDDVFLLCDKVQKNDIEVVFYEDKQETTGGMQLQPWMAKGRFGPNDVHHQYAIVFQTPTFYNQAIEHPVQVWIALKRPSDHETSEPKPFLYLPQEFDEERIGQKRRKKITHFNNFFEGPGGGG
# GST-Hu-p50 = GST-Hu-p50 (Homo sapiens, UniProt P19838 7-356)
# Chain of GST-Hu-p50 (P19838 7-356): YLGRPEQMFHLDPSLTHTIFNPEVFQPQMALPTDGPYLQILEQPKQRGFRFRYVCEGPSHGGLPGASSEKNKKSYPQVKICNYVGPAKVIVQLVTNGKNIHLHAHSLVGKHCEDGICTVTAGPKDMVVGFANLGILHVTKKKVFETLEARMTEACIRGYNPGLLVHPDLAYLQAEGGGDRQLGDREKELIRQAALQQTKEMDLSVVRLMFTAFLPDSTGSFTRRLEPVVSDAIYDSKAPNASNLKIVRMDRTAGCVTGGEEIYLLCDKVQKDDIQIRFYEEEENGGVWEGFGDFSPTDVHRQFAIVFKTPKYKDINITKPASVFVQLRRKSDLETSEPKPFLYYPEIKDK
Sequence,binding signal (GST-Ap-NF-kB RHD) [z-score],binding signal [1] [z-score],binding signal [2] [z-score],binding signal (GST-Co-NF-kB) [z-score],binding signal (GST-Dm-Relish) [z-score],binding signal (GST-Aq-NF-kB) [z-score],binding signal (GST-Hu-p50) [z-score]
CCGATTAACATCAGACTTTCCCCTGATGTTAATCGGGTCTTGATTCGCTTGACGCTGCTG,6.18,7.69,8.83,7.36,4.9,6.81,5.61
CCGATTAACATCAGGGAAATCCCTGATGTTAATCGGGTCTTGATTCGCTTGACGCTGCTG,9.75,11.4,9.68,4.02,10.3,10.9,7.17
CCGATTAACATCAGGGGGAAAACTGATGTTAATCGGGTCTTGATTCGCTTGACGCTGCTG,8.4,8.08,9.8,11.7,7.59,7.21,7.47
CCGATTAACATCAAAAAATCCCGTGATGTTAATCGGGTCTTGATTCGCTTGACGCTGCTG,5.57,6.22,5.2,2.99,8.31,6.71,4.97
CCGATTAACATCAGAAAACCCCCTGATGTTAATCGGGTCTTGATTCGCTTGACGCTGCTG,10.8,10,11,4.05,10,8.84,8.24
CCGATTAACATCAGGGGGACAACTGATGTTAATCGGGTCTTGATTCGCTTGACGCTGCTG,5.19,5.15,4.83,6.16,3.66,4.24,4.46
CCGATTAACATCAAAAGTTCCCCTGATGTTAATCGGGTCTTGATTCGCTTGACGCTGCTG,8.35,9.74,10.9,9.64,9.48,7.95,6.5
CCGATTAACATCAGGGGGGATAATGATGTTAATCGGGTCTTGATTCGCTTGACGCTGCTG,5.8,4.93,5.26,7.17,4.67,4.72,5.14
CCGATTAACATCAGGGGAAATTATGATGTTAATCGGGTCTTGATTCGCTTGACGCTGCTG,8.88,10.5,12.1,9.24,6.62,7.99,6.95
CCGATTAACATCAAACTTCCCCCTGATGTTAATCGGGTCTTGATTCGCTTGACGCTGCTG,7.75,7.86,9.14,9.35,7.36,7.49,6.72
CCGATTAACATCAGGAATTTCCCTGATGTTAATCGGGTCTTGATTCGCTTGACGCTGCTG,6.77,10.1,6.94,4.93,5.72,10.8,6.03
CCGATTAACATCAAGGGAATGCCTGATGTTAATCGGGTCTTGATTCGCTTGACGCTGCTG,2.72,3.58,2.83,1.06,2.97,4.2,1.87
